Among the test systems are T-47D breast; BT-549 breast; MDA-MB-435 melanoma; SW-620 colon; MCF7 breast; HCT-116 colon; HCC-2998 colon; KM12 colon.
Holding throughout (experiment): NCI-60 one-dose screen, 48 h (100 = growth as untreated, 0 = no growth, -100 = all killed)
What all share (details): 10 µM unless noted

Molecules are shown by their SMILES. Compounds without any hit were thinned out: in the full panel of roughly 83,000, 20% have a hit.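 Testing used 96-well plates and a 48-hour single-concentration exposure. Example: -40 means 40% of the starting cells died.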 A number with no mark means an inactive call. Activity calls are given as the source filed them. How the source made its calls: active means growth percent below 10; inactive means the rest.

As for `Cc1ccc(C(=O)Nc2cccc(C#Cc3cccc4[nH]nc(N)c34)c2)cc1C(F)(F)F`, the growth with T-47D breast was 46.3%; with BT-549 breast it was 86.6%; with MDA-MB-435 melanoma it was 62.4%; with SW-620 colon, 65.4%; in the experiment with MCF7 breast, 59.8%; in the experiment on HCT-116 colon, 25.2%. The figures for the growth in the experiment with HCC-2998 colon and with KM12 colon were 51% and 64.3%, respectively.

Take `CC(=O)/C(=C/c1ccc([N+](=O)[O-])cc1)C(=O)c1ccccc1`: the growth with T-47D breast is 67.6%; with BT-549 breast it was 89.8%; in the experiment with MDA-MB-435 melanoma, 77.3%; in the experiment on SW-620 colon, 65.4%; with MCF7 breast, 29.2%; in the experiment with HCT-116 colon, 35.7%. For the same molecule, the growth is 95.2% in the experiment on HCC-2998 colon and 58.9% with KM12 colon.

In the case of `O=S(=O)(NCCCNc1nccc(-c2c(-c3cccc(F)c3)nc3occn23)n1)c1ccc(F)cc1`, the growth is 6.92% (active) in the experiment on T-47D breast; 69.4% in the experiment on BT-549 breast; 25.6% in the experiment with MDA-MB-435 melanoma; 67.7% in the experiment on SW-620 colon; 60.1% in the experiment with MCF7 breast; 34% in the experiment with HCT-116 colon. The growth was 77.3% in the experiment with HCC-2998 colon and 40.4% with KM12 colon.

On to `CN(Cc1cc(Br)cc(Br)c1O)Cc1cc(Br)cc(Br)c1O`, for which the growth in the experiment on T-47D breast was 42.6%; in the experiment with BT-549 breast, 57.8%; with MDA-MB-435 melanoma it was 52.6%; in the experiment on SW-620 colon it was 24.5%; in the experiment with MCF7 breast, 17.7%; in the experiment with HCT-116 colon it was 7.44% (active). The growth in the experiment on HCC-2998 colon was 38.7%; with KM12 colon, 42.5%.

For the molecule `Clc1ccccc1-c1cnn2cc(-c3ccccc3)cnc12`, the growth is 78.9% with T-47D breast; 83.1% in the experiment on BT-549 breast; 44.8% in the experiment with MDA-MB-435 melanoma; 76.9% with SW-620 colon; 75.3% in the experiment with MCF7 breast; 69% in the experiment with HCT-116 colon. The growth was 85.9% in the experiment on HCC-2998 colon and 63.8% with KM12 colon.

For `NC1=Nc2cc(OCCCCN3Cc4ccccc4C3)c(OCC3CC3)cc2C12CCCC2`, the growth was -46.9% (active) in the experiment on T-47D breast; 82.2% in the experiment with BT-549 breast; 5.33% (active) in the experiment on MDA-MB-435 melanoma; 3.2% (active) in the experiment with SW-620 colon; 10.6% in the experiment on MCF7 breast; 11.3% in the experiment on HCT-116 colon. In addition, the values for the growth in the experiment on HCC-2998 colon and with KM12 colon were -58.2% (active) and 46.5%, respectively.

Turning to `CCO/C=N/C1=C(C#N)C(c2ccc(F)cc2)c2sc3c(F)cccc3c2O1` (stereo not given), the growth in the experiment on T-47D breast was 40.6%; in the experiment with BT-549 breast it was 48.5%; with MDA-MB-435 melanoma, -23.7% (active); with SW-620 colon it was 20.6%; in the experiment on MCF7 breast it was 15.7%; in the experiment with HCT-116 colon, 39%. The growth is 77% in the experiment on HCC-2998 colon and 32.5% in the experiment on KM12 colon.

Take `Cn1cc(-c2ccc(-c3cn(C)c4ccc(Cl)cc34)[nH]2)c2cc(Cl)ccc21`: the growth in the experiment with T-47D breast is -51.1% (active); in the experiment on BT-549 breast, -83.7% (active); in the experiment on MDA-MB-435 melanoma, 19.5%; in the experiment with SW-620 colon, -83.1% (active); in the experiment with MCF7 breast, 18.8%; with HCT-116 colon, -85.5% (active). In addition, the results for the growth in the experiment on HCC-2998 colon and in the experiment with KM12 colon were -72.2% (active) and -33.5% (active), respectively.

Turning to `O=C1c2ccccc2C(=O)C1c1ccc(Br)cc1`, the growth in the experiment on T-47D breast is 108%; in the experiment with BT-549 breast it was 101%; with MDA-MB-435 melanoma, 97.9%; in the experiment on SW-620 colon, 99.9%; in the experiment with MCF7 breast, 87.7%; in the experiment with HCT-116 colon, 92.4%. The growth with HCC-2998 colon is 98%; with KM12 colon, 107%.

`Cc1ccccc1Nc1cc(O)c2c(=O)cc(-c3ccccc3)oc2c1`: the growth in the experiment on T-47D breast is 36.5%; in the experiment with BT-549 breast, 47.1%; with MDA-MB-435 melanoma, 1.9% (active); in the experiment on SW-620 colon, 21%; with MCF7 breast, 15.5%; in the experiment with HCT-116 colon, 15.2%. The figures for the growth with HCC-2998 colon and in the experiment on KM12 colon were 76.7% and 36.4%, respectively.

Consider `O=C(/C=C(O)/C=C/c1cccc2[nH]ccc12)/C=C/c1cccc2[nH]ccc12`, for which the growth was 65% in the experiment with T-47D breast; 76.4% in the experiment with BT-549 breast; -2.09% (active) with MDA-MB-435 melanoma; 50.5% in the experiment on SW-620 colon; 16.5% in the experiment on MCF7 breast; 46.3% in the experiment on HCT-116 colon. In addition, the growth in the experiment on HCC-2998 colon was 102%; in the experiment with KM12 colon it was 95.3%.

`COc1cccc(/C=N/NC(=O)c2ccccc2N2CCCC2)c1O`: the growth in the experiment on T-47D breast is 24.7%; with BT-549 breast it was 17.8%; in the experiment with MDA-MB-435 melanoma, 85.5%; in the experiment on SW-620 colon, 45.3%; in the experiment with MCF7 breast, 5.29% (active); in the experiment on HCT-116 colon, 4.81% (active). For the same molecule, the growth with HCC-2998 colon is 51.8%; in the experiment on KM12 colon, 46.5%.

As to `FC(F)(F)c1ccc(Cn2cc(CSc3nc4ccccc4s3)nn2)cc1`, the growth with T-47D breast is 90%; in the experiment with BT-549 breast, 92.3%; in the experiment with MDA-MB-435 melanoma, 101%; in the experiment on SW-620 colon it was 98.1%; in the experiment with MCF7 breast, 92.8%; in the experiment on HCT-116 colon, 98.2%. The growth in the experiment with HCC-2998 colon is 104%; with KM12 colon, 99%.

In the case of `O=C(/C=C/c1ccc(Oc2ccc(Br)cc2)cc1)c1ccc(Br)cc1`, the growth with T-47D breast was 92.3%; in the experiment on BT-549 breast, 110%; in the experiment with MDA-MB-435 melanoma it was 93%; with SW-620 colon, 93.7%; in the experiment on MCF7 breast, 73%; with HCT-116 colon it was 97.6%. The growth with HCC-2998 colon is 95.5%; with KM12 colon, 95.7%.

For `Cc1nn(-c2ccccc2)c(N)c1N=C1NC(=O)/C(=C/c2ccc(Br)cc2)S1`, the growth in the experiment with T-47D breast is 85.3%; in the experiment with BT-549 breast it was 78.6%; in the experiment on MDA-MB-435 melanoma it was 49.7%; in the experiment on SW-620 colon, 84.2%; in the experiment on MCF7 breast, 78.2%; with HCT-116 colon it was 68%. Further, the growth in the experiment with HCC-2998 colon is 111%; in the experiment with KM12 colon it was 76%.
